Assay results reported in PubChem BioAssay (NCI).
The panel holds about 79,000 compounds, 15% with a hit somewhere; the sample as a whole holds those more often. Values without a mark were called inactive. Activity calls are given as the source filed them. Cut-off read from the data, not from the text of the source: active = growth inhibition above about 70%; inactive = the rest.

Legend:
[1] = NCI Yeast Anticancer Drug Screen. Data for the rad50 strain (AID 155);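 note: 0% = growth of vehicle-only cultures of the same strain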; conditions: S. cerevisiae rad50 strain growth inhibition, stronger effect = higher value
Procedure, shortened: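 Cells are treated with compound, grown, and their growth is then scored against vehicle-only cultures of the same repair-deficient yeast strain.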

[2] = NCI Yeast Anticancer Drug Screen. Data for the mec2-1 strain (AID 157); conditions: S. cerevisiae mec2-1 strain, stronger effect = higher value
Procedure, shortened: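 Test agents were screened against the mec2-1 yeast strain, with defined DNA repair or cell cycle alteration. Growth was scored as inhibition against vehicle-only controls.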

[3] = NCI Yeast Anticancer Drug Screen. Data for the sgs1 mgt1 strain (AID 161);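 note: 0% = growth of cultures given vehicle only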; conditions: S. cerevisiae sgs1 mgt1 strain, stronger effect = higher value
Procedure, shortened: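 Inhibition of yeast growth, normalised to vehicle-treated controls, is reported for a strain bearing genetic alterations in DNA damage repair.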

[4] = NCI Yeast Anticancer Drug Screen. Data for the cln2 rad14 strain (AID 165);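 note: 0% = growth equal to vehicle treated cultures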; conditions: S. cerevisiae cln2 rad14 strain, stronger effect = higher value
Procedure, shortened: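 Growth of compound-exposed yeast (cln2 rad14 genotype) measured and expressed as inhibition relative to vehicle.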

[5] = NCI Yeast Anticancer Drug Screen. Data for the bub3 strain (AID 167); conditions: S. cerevisiae bub3 mutant strain, stronger effect = higher value
Procedure, shortened: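 Part of a panel of yeast mutants defective in DNA damage repair or cell cycle regulation. Each strain is grown with compound, and inhibition is calculated relative to solvent-treated cultures.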

[6] = NCI Yeast Anticancer Drug Screen. Data for the mlh1 rad18 strain (AID 175); conditions: S. cerevisiae mlh1 rad18 strain growth inhibition, stronger effect = higher value
Procedure, shortened: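 In this whole-cell yeast screen, a strain with altered DNA damage repair is challenged with compound, and its growth is measured against matched vehicle-treated controls.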

[7] = at 5.0 µM (retest, dose inferred, filed as 0.5)
[8] = at 50.0 µM (retest, dose inferred, filed as 5.0)

Structure (SMILES)	growth inhibition [1, 7]	growth inhibition [1, 8]	growth inhibition ([1]; at 50.0 µM)	growth inhibition [2, 7]	growth inhibition [2, 8]	growth inhibition ([2]; at 50.0 µM)	growth inhibition [3, 7]	growth inhibition [3, 8]	growth inhibition ([3]; at 50.0 µM)	growth inhibition [4, 7]	growth inhibition [4, 8]	growth inhibition ([4]; at 50.0 µM)	growth inhibition [5, 7]	growth inhibition [5, 8]	growth inhibition ([5]; at 50.0 µM)	growth inhibition [6, 7]	growth inhibition [6, 8]	growth inhibition ([6]; at 50.0 µM)
CCc1c(O)sc2c(c1=O)C(=NCC(C)C)CC(C)(C)N2	-5%	5%	40.3%	15%	34%	24.1%	9%	-4%	34.1%	-14%	-7%	27.4%	2%	4%	10.8%	-12%	-6%	53.9%
C1=C(c2ccccc2)CCc2ccccc21	1%	14%	12.7%	5%	-1%	-11.5%	5%	14%	-1.95%	0%	-14%	50.9%	-3%	3%	2.6%	-4%	3%	1.5%
COc1cc(O)c2c(=O)c3cccc(C)c3[nH]c2c1	8%	73% (active)	2.6%	-17%	28%	54.9%	3%	41%	46.1%	14%	37%	49.4%	2%	54%	62.6%	2%	54%	70% (active)
CCC(c1ccc(O)cc1)C(CC)c1ccc(O)c(CN(C)C)c1 (stereo not given)	1%	76% (active)	66.8%	0%	74% (active)	45.5%	-6%	98% (active)	74.2% (active)	-3%	83% (active)	42.6%	-1%	83% (active)	36.5%	2%	96% (active)	65.3%
CN(C)CC1CCCCCCCCCCCCC(CN(C)C)C1=O (stereo not given)	-18%	42%	83.7% (active)	-6%	22%	77.8% (active)	-15%	57%	95.5% (active)	-23%	20%	72.2% (active)	-15%	46%	88% (active)	-13%	87% (active)	39%
CCCCCCCCCCCCCCCC[n+]1ccc(/C=C/c2ccccc2)cc1	75% (active)	95% (active)	98.4% (active)	100% (active)	96% (active)	98.8% (active)	99% (active)	98% (active)	98.5% (active)	46%	94% (active)	97.8% (active)	88% (active)	97% (active)	97.8% (active)	99% (active)	98% (active)	97.7% (active)
Cc1cc(-c2ccc(N=Nc3cc(S(=O)(=O)O)c4ccccc4c3N)c(C)c2)ccc1N=Nc1cc(S(=O)(=O)O)c2ccccc2c1N	19%	82% (active)	64.6%	16%	60%	52.1%	29%	69%	66.8%	31%	48%	30.6%	26%	73% (active)	73.7% (active)	32%	86% (active)	71% (active)
O=C1CCC(C(c2ccccc2)(c2ccccc2)c2ccccc2)CC1=O (stereo not given)	0%	99% (active)	-11.1%	-1%	98% (active)	16.9%	0%	99% (active)	-5.2%	-14%	99% (active)	22.5%	-3%	99% (active)	0.85%	-1%	99% (active)	-10.2%
Cc1cc(N=Nc2ccccc2C)c(N)cc1N	-12%	56%	99.2% (active)	-11%	97% (active)	99.2% (active)	4%	90% (active)	99.5% (active)	-27%	40%	98.3% (active)	-14%	86% (active)	99.3% (active)	-13%	90% (active)	99.5% (active)
CCc1cccc(C)c1NC(=O)C(=O)CC(=O)c1ccccc1Cl	0%	-1%	72% (active)	-1%	3%	24.7%	-4%	0%	43.8%	-6%	5%	-12.6%	-2%	-2%	24.4%	-8%	0%	31.1%
